Experiment [1] can be described thus: liver-stage malaria parasite growth inhibition, primary screen, cell-based, HepG2, luciferase luminescence, HepG2 viability (AID 624349; in the data active = parasite load remaining mostly below about 12%, no sharp cut-off; inactive = mostly above about 10%;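 note: 100% = mean of DMSO negative control wells on the same plate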). The settings on record: P. berghei liver stage in HepG2, luciferase luminescence, concentration not given here; parasite load remaining: stronger effect = lower value; viability: measured here: HepG2 viability without parasites.
Experiment [2] in a line: Cy5 fluorescence interference with SSB-bound oligo, artefact control for HCV NS3 helicase inhibitor project, biochemical, NIH Clinical Collection, E. coli SSB (AID 743268; call rule not given here).
For experiment [3], the system named is Hepatitis C virus NS3 helicase. In words: HCV NS3 helicase inhibitors, primary screen, biochemical, fluorescence polarization, NIH Clinical Collection (AID 743270; call rule not given here). The settings on record: NS3 helicase binding to Cy5-dT15 DNA, stronger effect = higher value, concentration not given here.
Experiment [4] deals with Single-stranded DNA-binding protein (Escherichia coli (strain K12)) (UniProt P0AGE0). The experiment in a line: E. coli SSB displacement from DNA, counter-screen for HCV NS3 helicase inhibitor project, biochemical, fluorescence polarization, NIH Clinical Collection (AID 743271; in the data active = inhibition above about 28%). The settings on record: stronger effect = higher value, concentration not given here. (A counterscreen serves to expose hits that act by an unwanted route or on another target.)

Experiment [5] is described as follows: fluorescence interference in NS3h assay format, artefact control for HCV NS3 helicase inhibitor project, biochemical, NIH Clinical Collection (AID 743272; call rule not given here;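 note: HCV NS3 helicase with a Cy5 labelled single stranded DNA probe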). The note with it: fluorescence interference counterscreen, stronger effect = lower value.
In experiment [6] the test system is Neuropilin-2 / VEGF-C interaction (human). In words: inhibitors of NRP2–VEGF-C binding, biochemical, microplate binding format, z-score (AID 743281; call rule not given here). The note with it: microplate NRP2/VEGF-C binding assay; stronger effect = lower value.
The nature of experiment [7]: modulation of C. elegans fzo-1 (AID 1259413; call rule not given here;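 note: fzo-1 mutant C. elegans worms in liquid wells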). The settings on record: C. elegans fzo-1 modulator screen, mean read-out; stronger effect = higher value.
A short description of experiment [8]: sensitizers of A549 cells to miR-34 induction, primary screen, imaging, A549 dox-inducible miR-34, nuclei and caspase counts (AID 1347080;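 active = compounds whose cell count with miR-34 switched on is under 0.7 times the count with it off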). The settings on record: A549 miR-34 inducible, Hoechst nuclei count, 48 h.
Experiment [9] can be described thus: viability rescue of complex I mutant cybrids, primary screen, cell-based, galactose medium, ATP luminescence (AID 1645843;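 active = z-score of at least 1.8 in each of two replicates, scored against plate mean and spread of sample wells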;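 note: positive z means more ATP and so rescue of galactose-driven cybrid death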). The settings on record: complex I mutant cybrid cells, 72 h, stronger effect = higher value.
The test system of experiment [10] is F380Y. The experiment in a line: modulators of BK channel variants, profiling panel, selectivity assay, cell-based, U2OS BacMam, thallium flux, beta subunits (AID 1259406).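 Note: initial slope of Thallos dye fluorescence rise after thallium is added; log ratio against the mean of 0.3% DMSO vehicle wells on the same plate.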 The settings on record: at 30 µM.
Experiment [11] has as its system F380Y/beta1. The experiment is described as above. The settings on record: at 30 µM.
The subject of experiment [12] is F380Y/beta2Delta. Described as above. The settings on record: at 30 µM.
In experiment [13] the test system is F380Y/beta4. The description is as above. The settings on record: at 30 µM.
Experiment [14] deals with Calcium-activated potassium channel subunit alpha-1 (Homo sapiens) + Leucine-rich repeat-containing protein 26 (Homo sapiens) (UniProt Q12791+Q2I0M4). The description is as above. The note with it: F380Y/Slo1WT/gamma1, at 30 µM.
Chain of Calcium-activated potassium channel subunit alpha-1 (Homo sapiens) + Leucine-rich repeat-containing protein 26 (Homo sapiens) (Q2I0M4 whole entry, looked up, one chain of several): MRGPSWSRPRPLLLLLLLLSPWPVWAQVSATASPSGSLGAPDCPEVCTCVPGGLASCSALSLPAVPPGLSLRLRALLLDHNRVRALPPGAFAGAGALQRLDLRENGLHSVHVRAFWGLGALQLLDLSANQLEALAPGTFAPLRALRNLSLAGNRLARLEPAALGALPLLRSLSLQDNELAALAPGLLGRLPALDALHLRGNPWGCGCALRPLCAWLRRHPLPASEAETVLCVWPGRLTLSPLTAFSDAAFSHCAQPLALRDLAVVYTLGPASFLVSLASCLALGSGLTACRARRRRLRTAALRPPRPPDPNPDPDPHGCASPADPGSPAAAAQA
Experiment [15] concerns R275C. Described as above. The settings on record: at 30 µM.
Experiment [16] concerns R275C/beta1. The description is as above. The note with it: at 30 µM.
Experiment [17] concerns R275C/beta2Delta. Described as above. The note with it: at 30 µM.
The test system of experiment [18] is R275C/beta4. The experiment is described as above. The settings on record: at 30 µM.
The subject of experiment [19] is R275C/Slo1WT/beta2. The experiment is described as above. The note with it: at 30 µM.
The mark [20] stands for this setting: stronger effect = lower value, cell number ratio, induced over uninduced.
Setting [21] is: measured here: relative caspase fold change +Dox/-Dox.
Where [22] appears, read: measured here: total cells with miR-34 induction, stronger effect = lower value.
[23] abbreviates: measured here: total cells without miR-34 induction.

As usually defined, the viability is a read-out of living cells in per cent, often relative to untreated cells. The inhibition is the change of the read-out against control, counted positive when it falls.

“And” between values parts separate entries of the source, which are not always exact repeats. Equal entries are not always repeated. The source made the active and inactive calls.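 Rule for the calls, unless noted: active = thallium flux through the channel raised or lowered by more than 3 SD from vehicle-only wells, actives on both sides; inactive = the rest.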

With `CC12CCC(=O)C=C1CCC1C2CCC2(C)C1CCC2(O)C(=O)CO` (configuration not stated), in [1], the parasite load remaining was 47.2% (inactive). Further, the viability in [1] amounted to 63.5%. Further, the fluorescence ratio in [2] is 0.91 (inactive); in [5] it was 0.84 (inactive). For the same compound, the inhibition was -4.59% (inactive) in [3] and 1.18% (inactive) in experiment [4]. Besides, the z-score is -0.624 (inactive) in [6] and 0.28 (inactive) in [9]. For the same compound, in [7], the mean signal was 241 (inactive). For the same compound, the figures for the fold change in experiment [8] (setting [20]) and in [8] (setting [21]) were 1.28 (inactive) and 1.98, respectively. In addition, the cell count came out at 7560 in experiment [8] (setting [22]) and 5920 in [8] (setting [23]). In addition, the log fold change Tl+ flux in experiment [10] was -0.0107 (inactive); in experiment [11], 0.000378 (inactive); in experiment [12], 0.0311 (inactive); in experiment [13], 0.00388 (inactive); in experiment [14], 0.0303 (inactive); in experiment [15], 0.029 (inactive). The log fold change Tl+ flux in [16] was -0.042 (inactive); in experiment [17], -0.0755 (inactive); in experiment [18], -0.0135 (inactive); in experiment [19] it was -0.0119 (inactive).

Take `Fc1ccc(C2CCNCC2COc2ccc3c(c2)OCO3)cc1` (configuration not stated): the parasite load remaining in experiment [1] was -4.52% (inactive). In addition, the viability in experiment [1] was 0.26%. The fluorescence ratio in [2] was 1 (inactive); in [5], 0.83 (inactive). Further, the inhibition was -15% (inactive) in experiment [3] and 3.34% (inactive) in experiment [4]. The fold change is 0.992 (inactive) and 1.04 (inactive) and 0.943 (inactive) in experiment [8] (setting [20]); 1.42 and 1.09 and 2.45 in experiment [8] (setting [21]). Further, the cell count was 5960 and 7070 and 8540 in [8] (setting [22]); 6000 and 6830 and 9050 in experiment [8] (setting [23]). The z-score in experiment [9] is -0.98 (inactive) and -1.43 (inactive). Moreover, the log fold change Tl+ flux in experiment [10] is 0.146 (active); in experiment [11], 0.116 (inactive); in experiment [12], 0.246 (active); in experiment [13] it was 0.274 (active); in [14], 0.0579 (inactive); in experiment [15], 0.0588 (inactive). In addition, the log fold change Tl+ flux in [16] was 0.254 (active); in experiment [17], 0.126 (active); in experiment [18], 0.218 (active); in experiment [19] it was -0.0537 (inactive).

On to `C[C@]12CC3CC(N)(C1)C[C@@](C)(C3)C2`, for which, in [1], the parasite load remaining is 113% (inactive) and 58.5% (inactive). Further, the viability in experiment [1] was 85.8% and 102%. In addition, the fluorescence ratio is 1.06 (inactive) in experiment [2] and 0.95 (inactive) in experiment [5]. For the same compound, the results for the inhibition in experiment [3] and in experiment [4] were 0.4% (inactive) and -0.87% (inactive), respectively. Besides, the fold change in experiment [8] (setting [20]) is 0.918 (inactive) and 0.871 (inactive); in experiment [8] (setting [21]) it was 1.34 and 1.17. In addition, the cell count in experiment [8] (setting [22]) is 9680 and 10100; in [8] (setting [23]) it was 10500 and 11600. Also, the z-score in [9] was -0.375 (inactive) and -0.275 (inactive). The log fold change Tl+ flux was -0.00548 (inactive) in experiment [10]; -0.0368 (inactive) in [11]; 0.033 (inactive) in experiment [12]; 0.0342 (inactive) in experiment [13]; -0.0162 (inactive) in experiment [14]; 0.0086 (inactive) in experiment [15]. Moreover, the log fold change Tl+ flux in experiment [16] was -0.0112 (inactive); in [17], -0.0288 (inactive); in experiment [18], -0.00234 (inactive); in [19], -0.0124 (inactive).

As for `O=C(O[C@H]1[C@H](Oc2ccccc2COC(=O)C2(O)C=CCCC2=O)O[C@H](CO)[C@@H](O)[C@@H]1O)c1ccccc1` (some centres not stated), the parasite load remaining in experiment [1] is 48.8% (inactive). For the same compound, the viability in experiment [1] is 72.8%. Also, the fluorescence ratio in [2] was 1 (inactive); in experiment [5], 0.99 (inactive). For the same compound, the inhibition was -0.22% (inactive) in experiment [3] and -2.76% (inactive) in experiment [4]. In addition, the z-score in [6] is -0.65 (inactive). In addition, the mean signal in experiment [7] is 249 (inactive). In addition, the log fold change Tl+ flux in experiment [10] was 0.0202 (inactive); in experiment [11], 0.0124 (inactive); in experiment [12], -0.0274 (inactive); in experiment [13], 0.0177 (inactive); in experiment [14] it was -0.0394 (inactive); in experiment [15] it was 0.00346 (inactive). Further, the log fold change Tl+ flux in experiment [16] was 0.0475 (inactive); in experiment [17] it was 0.0175 (inactive); in experiment [18], 0.0193 (inactive); in experiment [19] it was 0.0101 (inactive).

In the case of `CC(COc1ccccc1Cc1ccccc1)N1CCCCC1` (configuration not stated), the parasite load remaining in experiment [1] is 25.1% (inactive). In experiment [1], the viability was found to be 82.3%. Also, the values for the fluorescence ratio in experiment [2] and in experiment [5] were 1.04 (inactive) and 1.01 (inactive), respectively. The inhibition in experiment [3] was -2.77% (inactive); in [4], 3.75% (inactive). The z-score in experiment [6] is -1.06 (inactive); in [9], -1.81 (inactive). The mean signal in experiment [7] is 222 (inactive). In addition, the fold change in experiment [8] (setting [20]) was 0.815 (inactive); in [8] (setting [21]), 2.34. The cell count in [8] (setting [22]) was determined as 6390; in [8] (setting [23]), 7840. Also, the log fold change Tl+ flux was 0.0907 (inactive) in experiment [10]; 0.236 (active) in [11]; -0.0416 (inactive) in [12]; 0.194 (active) in experiment [13]; -0.0112 (inactive) in experiment [14]; -0.246 (active) in experiment [15]. Further, the log fold change Tl+ flux was 0.252 (active) in [16], 0.0368 (inactive) in experiment [17], -0.00829 (inactive) in experiment [18] and -0.0412 (inactive) in experiment [19].

For the compound `CO[C@H]1/C=C/O[C@@]2(C)Oc3c(C)c(O)c4c(O)c(c5c(c4c3C2=O)NC2(CCN(CC(C)C)CC2)N=5)=NC(=O)/C(C)=C\C=C\[C@H](C)[C@H](O)[C@@H](C)[C@@H](O)[C@@H](C)[C@H](OC(C)=O)[C@@H]1C`, the parasite load remaining in [1] was 23.3% (inactive). Moreover, the viability in [1] was found to be 92.9%. The fold change in experiment [8] (setting [20]) is 1.03 (inactive); in experiment [8] (setting [21]), 1.58. Moreover, the cell count was 8520 in [8] (setting [22]) and 8270 in [8] (setting [23]). Also, the z-score in experiment [9] is -1.49 (inactive). Moreover, the log fold change Tl+ flux in experiment [10] is 0.0411 (inactive); in [11], -0.0629 (inactive); in experiment [12], -0.104 (active); in experiment [13], -0.0899 (inactive); in [14], -0.055 (inactive); in [15] it was -0.198 (active). For the same compound, the log fold change Tl+ flux in experiment [16] is 0.128 (active); in experiment [17], -0.107 (active); in [18], 0.00982 (inactive); in [19], -0.0228 (inactive).

As for `O=C(O)COCCN1CCN([C@H](c2ccccc2)c2ccc(Cl)cc2)CC1`, in [1], the parasite load remaining was 91.6% (inactive). The viability in [1] came to 73.9%. In experiment [6], the z-score was -0.677 (inactive). For the same compound, in [7], the mean signal was 261 (inactive). For the same compound, the log fold change Tl+ flux is 0.0476 (inactive) in experiment [10]; 0.0381 (inactive) in [11]; 0.0598 (inactive) in experiment [12]; -0.027 (inactive) in experiment [13]; 0.0629 (inactive) in [14]; -0.011 (inactive) in [15]. Further, the log fold change Tl+ flux is 0.122 (active) in experiment [16], 0.083 (inactive) in experiment [17], 0.0472 (inactive) in [18] and 0.0404 (inactive) in experiment [19].

For the origin of these results see PubChem BioAssay.
